This passage reports Potency, max response and activity change, negative = inhibition results from PubChem BioAssay (NCATS).

Structures are written as SMILES. Inconclusive results are not listed. Activity calls are given as the source filed them. Unless noted, the call rests on the fitted dose curve; in most records, active means well fitted curve in the direction sought with a large enough effect; inconclusive means small, poorly fitted or top-dose-only effect, or another doubt; inactive means no such curve, though single readings can be large; an effect the other way counts as inactive or inconclusive.

For test [1], the target named is Cytochrome P450 3A4 (Homo sapiens) (UniProt P08684). The test can be described thus: qHTS Assay for Inhibitors and Substrates of Cytochrome P450 3A4 (AID 884). Further: potency means the concentration at half of the fitted maximal effect; nearly all actives have a fitted effect of over 50% in size. The essentials:
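Luminescent readout of luciferin produced by CYP3A4 (20 nM) dealkylation of Luciferin-PPXE, 25 uM (its KM). NADPH-driven reaction ran 60 min at RT after 10 min compound preincubation; data scaled to 57 uM ketoconazole as 100% inhibition.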
Background: In qHTS, concentration-response curves come from the screen itself.

For test [2] the target is unchanged. The test can be described thus: qHTS Assay for Activators of Cytochrome P450 3A4 (AID 885). Further: nearly all actives have a fitted effect of over 65% in size. A digest of the protocol: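 Using 20nM recombinant human CYP3A4 in potassium phosphate (200mM), substrate Luciferin-PPXE at 25uM, luminescent luciferin detection followed a 60-min RT NADPH reaction; data scaled to 57 uM ketoconazole.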
The subject of test [3] is Zika virus NS2B-NS3 protease. The test can be described thus: Primary screen GU AMC qHTS for Zika virus inhibitors (AID 1347154).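 Further: 0% = no-inhibitor control and -100% = no-enzyme control; nearly all actives have a fitted effect of over 70% in size.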 The essentials:
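Fluorogenic AMC-substrate cleavage by noncovalent NS2B-NS3 protease complex (25 nM, pH 8.0 Tris buffer with Tween 20) followed for 15 minutes at room temperature (~20% conversion). Percent inhibition from ex340/em450 signal change, fitted by 4-parameter Hill equation.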

Test [4] can be described thus: Confirmatory qHTS for small molecule stabilizers of the endoplasmic reticulum resident proteome: Secreted ER Calcium Modulated Protein (SERCaMP) assay (AID 1508628). Further: nearly all actives have a fitted effect of over 40% in size. Further: potency means the concentration at half of the fitted maximal effect. A digest of the protocol:
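Reporter secretion upon ER calcium depletion (100 nM thapsigargin, 4 h, 37C) is measured as medium luminescence with coelenterazine, after 16 h compound pretreatment of SH-SY5Y-GLuc-SERCaMP cells; primary at three concentrations up to 38.3 uM, follow-up at 11 (up to 76.6 uM).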

The nature of test [5]: Cell Viability qHTS for small molecule stabilizers of the endoplasmic reticulum resident proteome (AID 1508629).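 Further: compound exposure about 46 h in total before the viability read.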 Further: potency means the concentration at half of the fitted maximal effect.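 On max response: human SH-SY5Y neuroblastoma cells carrying the GLuc-SERCaMP reporter; on the % scale 0 is the no-effect control and ±100 the full control effect.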 Particulars: cell viability counter-screen, 100 nM thapsigargin for final 4 h.
Test [6] in a line: Counterscreen qHTS for small molecule stabilizers of the endoplasmic reticulum resident proteome: GLuc-NoTag assay (AID 1508627).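 Further: 0% = thapsigargin alone and -100% = DMSO vehicle control.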 The essentials:
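Counterscreen line: SH-SY5Y-GLuc-NoTag cells, treated with compound 19 hr before a 4 hr, 100 nM thapsigargin calcium depletion. Secreted Gaussia luciferase in the medium was measured by luminescence after coelenterazine was added (0.07x final), with cells unlysed.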
On the technique in general: The purpose of a counterscreen is to sort out artefacts and off-target activity.

Test [7] in a line: Primary qHTS for small molecule stabilizers of the endoplasmic reticulum resident proteome: Secreted ER Calcium Modulated Protein (SERCaMP) assay (AID 1508630). Further: on the % scale 0 is the no-effect control and ±100 the full control effect. The essentials:
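The SH-SY5Y reporter protocol was run at 3 concentrations up to 38.3 uM (primary) or 11 concentrations (follow-up): 16 h compound, 100 nM thapsigargin for 4 h, then extracellular luciferase luminescence.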

Test [8] concerns the target Cytochrome P450 1A2 (Homo sapiens) (UniProt P05177). The test can be described thus: p450-cyp1a2 (AID 410; calls by dose curve;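 further: -100% = full effect of reference inhibitor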). The essentials: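 Luminescent demethylation readout: Luciferin-ME (100uM, equal to Km) turned over by 20nM CYP1A2 for 60 min at room temperature after NADPH regeneration addition, following 10 min compound preincubation. Normalization used 57 uM furafylline as full inhibition.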

For test [9], the target named is Glucocorticoid receptor (Homo sapiens) (UniProt P04150). The test can be described thus: GR-GFP Redistribution (AID 450;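 active means compounds whose dose series gives a full or clear partial fitted curve of increased nuclear translocation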; further: potency means the concentration at half of the fitted maximal effect). Particulars: U2OS GR-GFP nuclear translocation, laser cytometry, 2 h.
Chain of Glucocorticoid receptor (Homo sapiens) (P04150 whole entry, looked up, the tested form may be a part): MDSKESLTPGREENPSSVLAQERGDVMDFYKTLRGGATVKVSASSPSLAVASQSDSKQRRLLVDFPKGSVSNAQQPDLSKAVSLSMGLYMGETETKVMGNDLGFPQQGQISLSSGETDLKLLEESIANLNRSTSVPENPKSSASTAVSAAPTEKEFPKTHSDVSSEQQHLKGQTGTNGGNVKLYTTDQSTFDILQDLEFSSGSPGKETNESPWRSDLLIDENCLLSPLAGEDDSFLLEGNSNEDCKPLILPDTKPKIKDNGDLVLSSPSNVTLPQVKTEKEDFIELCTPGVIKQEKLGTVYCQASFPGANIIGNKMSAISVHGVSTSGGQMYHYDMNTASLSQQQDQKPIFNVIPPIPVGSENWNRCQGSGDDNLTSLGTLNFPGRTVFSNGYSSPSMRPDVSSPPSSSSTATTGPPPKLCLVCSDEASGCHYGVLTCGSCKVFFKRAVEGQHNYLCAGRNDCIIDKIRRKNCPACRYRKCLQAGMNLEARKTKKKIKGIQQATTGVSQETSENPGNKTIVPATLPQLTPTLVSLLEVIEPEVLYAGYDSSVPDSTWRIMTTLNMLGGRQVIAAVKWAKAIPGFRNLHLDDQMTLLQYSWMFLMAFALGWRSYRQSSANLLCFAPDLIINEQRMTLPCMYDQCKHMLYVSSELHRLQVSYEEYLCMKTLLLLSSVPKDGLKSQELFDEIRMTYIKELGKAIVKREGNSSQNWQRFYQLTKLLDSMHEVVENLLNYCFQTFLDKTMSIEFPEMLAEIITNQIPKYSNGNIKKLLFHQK
Test [10] shares this target. The test can be described thus: GR-EFC Redistribution (AID 451; calls by dose curve; further: potency means the concentration at half of the fitted maximal effect). Particulars: CHO-K1 GR-EFC translocation, beta-gal luminescence, 2 h. The essentials: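 Translocation of GR-ED fusion to nuclear EA restores b-gal, read by luminescence after 1 h room-temperature detection. Engineered CHO-K1 biosensor cells, 1,000/well, exposed 2 h at 37 C to titrations up to 46 uM final.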

Test [11] addresses Mitogen-activated protein kinase 10 (Mus musculus) (UniProt Q61831). The test can be described thus: JNK3 AlphaScreen Assay (AID 530; active means well fitted curve in either direction with a large enough effect, not every such curve was filed as active;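 further: kinase came from lysate of stimulated human HepG2 cells; signal reports phosphorylation of biotinylated GST-cJun 1-79 at Ser73 with 10 µM ATP; on the % scale 0 is the no-effect control and ±100 the full control effect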). The essentials:
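qHTS titrations with 15 min compound pre-incubation before adding ATP (10 uM final). Read-out: AlphaScreen of Ser73-phosphorylated biotin-GST-cJun using HepG2 lysate JNK3 activated by IL-1β and TNFα.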
In general terms: Bead proximity is the source of the signal in Alpha formats.

The target in test [12] is Cytochrome P450 2C9 (Homo sapiens) (UniProt P11712). The test can be described thus: qHTS Assay for Inhibitors and Substrates of Cytochrome P450 2C9 (AID 883). Further: potency means the concentration at half of the fitted maximal effect; nearly all actives have a fitted effect of over 60% in size. A digest of the protocol: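 Inhibition of CYP2C9 is scored as loss of luminescence, with 57uM sulphaphenazole defining 100% inhibition. Substrate Luciferin-H is used at 100uM, equal to its KM; enzyme at 10nM in 25mM KPO4, 60 min at 37C with NADPH regeneration.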
Chain of Cytochrome P450 2C9 (Homo sapiens) (P11712 whole entry, looked up): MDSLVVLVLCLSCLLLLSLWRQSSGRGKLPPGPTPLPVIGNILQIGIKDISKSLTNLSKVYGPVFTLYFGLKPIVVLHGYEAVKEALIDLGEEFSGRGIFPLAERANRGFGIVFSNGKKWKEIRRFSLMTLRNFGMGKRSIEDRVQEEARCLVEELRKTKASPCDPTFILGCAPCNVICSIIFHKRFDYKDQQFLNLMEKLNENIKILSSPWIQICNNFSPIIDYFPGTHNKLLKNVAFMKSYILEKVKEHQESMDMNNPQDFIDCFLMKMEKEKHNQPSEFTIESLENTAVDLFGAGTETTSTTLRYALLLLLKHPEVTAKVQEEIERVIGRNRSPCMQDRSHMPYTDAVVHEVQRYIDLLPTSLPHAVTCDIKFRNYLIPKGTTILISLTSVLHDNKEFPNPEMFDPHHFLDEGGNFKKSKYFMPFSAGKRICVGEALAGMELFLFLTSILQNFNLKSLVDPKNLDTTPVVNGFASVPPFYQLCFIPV

The target of test [13] is Cytochrome P450 2C19 (Homo sapiens) (UniProt P33261). The test can be described thus: qHTS Assay for Inhibitors and Substrates of Cytochrome P450 2C19 (AID 899). Further: potency means the concentration at half of the fitted maximal effect; nearly all actives have a fitted effect of over 60% in size. The essentials:
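5nM enzyme + 10uM Luciferin-H EGE (=KM), 50mM KPO4; cpd pin-transferred, 10 min 37C; NADPH regen, 60 min 37C; stopped w/ luciferin detection reagent, 20 min; luminescence. Normalized to 57uM ketoconazole (AC100).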

Test [14] can be described thus: qHTS Assay for Lipid Storage Modulators (AID 1519; calls by dose curve; on activity change, negative = inhibition: on the % scale 0 is the no-effect control and ±100 the full control effect). Particulars: Drosophila S3 cells, BODIPY lipid droplet/cell ratio, laser cytometry, cells loaded with oleic acid. A digest of the protocol: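 Cells seeded at 5,000 per well were treated with compounds over a concentration series and loaded with oleic acid (400 uM, as added). Lipid droplet fluorescence (488 nm excitation, 500-530 nm channel) was read by laser-scanning cytometry and normalized to 20 uM Triacsin C.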

Test [15] concerns the target DNA dC->dU-editing enzyme APOBEC-3G (Homo sapiens) (UniProt Q9HC16). The test can be described thus: qHTS for inhibitors of Vif-A3G interactions: Validation (AID 588379). Further: 0% is about no effect. A digest of the protocol:
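Yellow fluorescence (Ex 488, Em 500-530) of Vif-coexpressing HeLa A3G-eYFP cells, scanned by Acumen cytometer, reports blocked A3G degradation. Cells plated at 700/well overnight at 37 deg C before compound addition, then a further overnight compound incubation at 37 deg C.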

Chain of Cytochrome P450 3A4 (Homo sapiens) (P08684 whole entry, looked up): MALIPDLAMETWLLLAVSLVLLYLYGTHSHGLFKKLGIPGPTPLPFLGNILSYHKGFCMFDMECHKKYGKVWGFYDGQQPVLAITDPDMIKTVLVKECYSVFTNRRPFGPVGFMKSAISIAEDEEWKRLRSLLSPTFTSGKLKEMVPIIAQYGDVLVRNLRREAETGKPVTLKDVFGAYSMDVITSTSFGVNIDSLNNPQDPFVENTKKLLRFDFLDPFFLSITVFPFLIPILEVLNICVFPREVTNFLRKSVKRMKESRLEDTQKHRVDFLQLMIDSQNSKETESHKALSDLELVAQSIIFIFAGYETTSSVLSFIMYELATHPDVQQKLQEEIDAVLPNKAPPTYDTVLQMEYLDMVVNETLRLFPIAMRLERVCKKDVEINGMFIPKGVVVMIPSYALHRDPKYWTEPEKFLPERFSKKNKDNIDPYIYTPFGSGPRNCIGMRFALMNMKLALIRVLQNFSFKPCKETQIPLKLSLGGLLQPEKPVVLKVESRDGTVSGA
Chain of Cytochrome P450 1A2 (Homo sapiens) (P05177 whole entry, looked up): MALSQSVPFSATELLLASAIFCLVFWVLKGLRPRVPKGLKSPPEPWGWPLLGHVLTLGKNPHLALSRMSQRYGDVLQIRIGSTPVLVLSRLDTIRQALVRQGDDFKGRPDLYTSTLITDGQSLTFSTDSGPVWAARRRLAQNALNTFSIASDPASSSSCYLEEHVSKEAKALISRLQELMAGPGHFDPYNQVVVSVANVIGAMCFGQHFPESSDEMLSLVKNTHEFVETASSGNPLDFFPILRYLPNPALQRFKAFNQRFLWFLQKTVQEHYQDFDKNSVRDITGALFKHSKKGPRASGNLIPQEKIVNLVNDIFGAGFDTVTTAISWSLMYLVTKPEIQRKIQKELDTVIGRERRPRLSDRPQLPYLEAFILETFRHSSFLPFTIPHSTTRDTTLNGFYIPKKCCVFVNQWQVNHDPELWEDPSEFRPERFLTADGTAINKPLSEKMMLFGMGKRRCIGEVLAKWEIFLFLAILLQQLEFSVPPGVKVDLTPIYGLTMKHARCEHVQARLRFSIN
Chain of DNA dC->dU-editing enzyme APOBEC-3G (Homo sapiens) (Q9HC16 whole entry, looked up): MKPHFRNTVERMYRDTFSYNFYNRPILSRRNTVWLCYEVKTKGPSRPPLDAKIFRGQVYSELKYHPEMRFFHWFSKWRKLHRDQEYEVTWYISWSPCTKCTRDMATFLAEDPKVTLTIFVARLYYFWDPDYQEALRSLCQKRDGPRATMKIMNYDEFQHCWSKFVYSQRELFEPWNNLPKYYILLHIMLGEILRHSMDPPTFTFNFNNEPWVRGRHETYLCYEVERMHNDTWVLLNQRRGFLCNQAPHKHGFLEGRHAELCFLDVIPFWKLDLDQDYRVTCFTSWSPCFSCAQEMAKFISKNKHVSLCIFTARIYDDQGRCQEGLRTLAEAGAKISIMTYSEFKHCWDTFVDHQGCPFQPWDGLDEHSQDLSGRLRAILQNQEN
Chain of Cytochrome P450 2C19 (Homo sapiens) (P33261 whole entry, looked up): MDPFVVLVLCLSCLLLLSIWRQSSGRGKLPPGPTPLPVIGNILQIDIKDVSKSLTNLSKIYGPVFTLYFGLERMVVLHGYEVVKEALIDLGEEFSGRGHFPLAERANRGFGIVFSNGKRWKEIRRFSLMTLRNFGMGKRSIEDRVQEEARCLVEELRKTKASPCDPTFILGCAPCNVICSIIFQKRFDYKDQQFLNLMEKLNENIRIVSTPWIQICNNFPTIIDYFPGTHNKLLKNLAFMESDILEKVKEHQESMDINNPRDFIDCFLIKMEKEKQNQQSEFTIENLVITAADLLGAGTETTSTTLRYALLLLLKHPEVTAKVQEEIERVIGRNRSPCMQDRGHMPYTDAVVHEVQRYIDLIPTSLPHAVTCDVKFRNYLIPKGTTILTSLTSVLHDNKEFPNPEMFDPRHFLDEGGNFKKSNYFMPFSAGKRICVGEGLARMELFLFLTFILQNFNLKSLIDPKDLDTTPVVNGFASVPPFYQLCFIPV

Take `COc1cccc(CCc2ccccc2OCC[C@@H]2C[C@@H](O)CN2C)c1`: the Potency in test [1] is 3.16 µM (active); in test [5], 15.8 µM (active). For the same compound, the Potency result in test [2], in test [3] and in test [4] was “inactive” each time.
As for `N[C@@H](CCS(=O)O)C(=O)O`, the Potency result in test [3], in test [6], in [4] and in test [7] was “inactive” throughout.
As to `CN(C)C1CCc2[nH]c3ccc(NC(=O)c4ccc(F)cc4)cc3c2C1` (centres undefined), the Potency entry in test [3] and in [6] was “inactive” throughout. Moreover, the max response in test [5] was -26.6% (inactive).
With `CCN(CC)CCCCN1c2ccccc2Oc2ccc(Cl)cc21`, the Potency entry in test [3] and in test [4] was “inactive” throughout.
Regarding `C=C[C@@]1(C)CC(=O)[C@@]2(O)[C@@]3(C)[C@@H](O)CCC(C)(C)[C@@H]3[C@H](OC(=O)CCN(C)C)[C@H](OC(C)=O)[C@@]2(C)O1`, the Potency result in [8], in test [11], in [2], in test [15], in test [3] and in test [6] was “inactive” in each case. Further, the Potency in [9] was > 46 µM (inactive); in test [10], > 46 µM (inactive); in test [12], 126 nM (active); in test [1], 2.51 µM (active); in [13] it was 251 nM (active); in test [4], 14.1 µM (active). Moreover, in [14] (at 57.5 µM (top of the series)), the activity change, negative = inhibition is -1.7% (inactive). The max response is -14.6% in test [14] (measured here: cell count channel max response) and -17.4% in [14] (measured here: lipid channel max response).
